Assay results published in ChEMBL document CHEMBL1961873, “Compounds: GSK PKIS; Assays: Nanosyn kinase panel” (2012).

System: Epidermal growth factor receptor (Homo sapiens), P00533 [T790M]
Conditions: at 1 µM

Chain of Epidermal growth factor receptor (Homo sapiens), P00533 [T790M] (P00533 whole entry T790M): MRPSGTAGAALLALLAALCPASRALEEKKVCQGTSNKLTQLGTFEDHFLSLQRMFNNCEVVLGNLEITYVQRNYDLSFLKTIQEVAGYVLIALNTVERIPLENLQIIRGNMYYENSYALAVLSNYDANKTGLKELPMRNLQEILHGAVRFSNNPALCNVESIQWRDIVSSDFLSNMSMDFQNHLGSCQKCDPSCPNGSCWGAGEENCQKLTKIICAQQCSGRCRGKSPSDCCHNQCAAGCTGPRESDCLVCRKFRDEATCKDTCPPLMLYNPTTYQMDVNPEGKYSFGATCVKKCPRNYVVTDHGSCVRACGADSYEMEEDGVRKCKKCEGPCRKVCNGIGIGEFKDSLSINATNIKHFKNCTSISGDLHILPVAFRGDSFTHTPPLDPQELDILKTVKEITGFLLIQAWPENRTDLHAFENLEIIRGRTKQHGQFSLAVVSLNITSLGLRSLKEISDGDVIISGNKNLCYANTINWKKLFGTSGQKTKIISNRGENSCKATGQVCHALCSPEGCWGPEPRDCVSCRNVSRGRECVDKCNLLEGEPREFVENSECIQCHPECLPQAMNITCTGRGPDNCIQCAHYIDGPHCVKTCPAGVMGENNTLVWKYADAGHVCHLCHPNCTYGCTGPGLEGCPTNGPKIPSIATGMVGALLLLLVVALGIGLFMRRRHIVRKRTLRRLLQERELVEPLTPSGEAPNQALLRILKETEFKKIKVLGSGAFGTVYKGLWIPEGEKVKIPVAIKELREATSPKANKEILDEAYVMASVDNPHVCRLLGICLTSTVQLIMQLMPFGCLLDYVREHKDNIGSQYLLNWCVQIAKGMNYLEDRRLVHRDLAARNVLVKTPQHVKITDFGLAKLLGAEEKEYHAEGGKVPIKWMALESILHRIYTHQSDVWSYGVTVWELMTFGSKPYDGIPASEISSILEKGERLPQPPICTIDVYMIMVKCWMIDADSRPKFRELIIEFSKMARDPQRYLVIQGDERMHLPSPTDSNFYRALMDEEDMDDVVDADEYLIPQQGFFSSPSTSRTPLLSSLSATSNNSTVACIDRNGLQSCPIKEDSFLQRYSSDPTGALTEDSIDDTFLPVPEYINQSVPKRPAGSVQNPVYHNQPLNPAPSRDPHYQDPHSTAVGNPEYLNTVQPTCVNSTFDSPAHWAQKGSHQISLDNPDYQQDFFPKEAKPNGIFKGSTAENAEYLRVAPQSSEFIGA

Row | SMILES | inhibition
1 | C[C@@H](Oc1cc(-n2cnc3ccc(OCC4CCN(C)CC4)cc32)sc1C(N)=O)c1ccccc1C(F)(F)F | 1.67%
2 | Cc1cc(O)cc(C)c1/C=C/c1cncc(C(=O)N(C)C)c1 | 0.44%
3 | c1ccc(Nc2ncc(-c3ccccc3)o2)cc1 | 3.42%
4 | COc1ccc(-c2nn3ncccc3c2-c2ccnc(Nc3cccc(C(F)(F)F)c3)n2)cc1 | 2.06%
5 | Cc1ccc(NC(=O)CC2CC2)cc1-c1ccc(C(=O)NCC2CC2)cc1 | 2.09%
6 | COC(=O)c1ccc2c(c1)C(=Cc1cc(Br)c(O)c(Br)c1)C(=O)N2 | 0.92%
7 | Cc1ccc2c(-c3ccnc(Nc4ccc5c(c4)OCCO5)n3)c(-c3ccc(C(F)(F)F)cc3)nn2n1 | 1.14%
8 | COc1cc(/C=N/Nc2ncnc3c2cnn3C(C)C)ccc1O | 0.47%
9 | Nc1ccc(C#Cc2cncnc2Nc2ccc(OCc3cccc(F)c3)c(Cl)c2)cc1 | 2.68%
10 | ON=C1CCc2cc(-c3nc(C4CCNCC4)[nH]c3-c3ccncc3)ccc21 | -1.84%
11 | COc1cccc(-n2ncc3c(N/N=C/c4ccc(C)cc4)ncnc32)c1 | 2.25%
12 | CCS(=O)(=O)c1ccc(OC)c(Nc2ncc(-c3cccc(OC)c3)o2)c1 | -0.32%
13 | CC(C)c1ccc2c(c1)NC(=O)/C2=N/Nc1ccc(S(N)(=O)=O)cc1 | -1.35%
14 | Cc1cc(Cl)cc2c1NC(=O)C2=NNc1ccc(S(N)(=O)=O)cc1 | 3.73%
15 | CC(C)c1ccc(Nc2nccc(-c3cnn4ncccc34)n2)cc1 | 2.45%
16 | N#Cc1cccc(Nc2nccc(-c3cnn4ncccc34)n2)c1 | 6.4%
17 | Oc1cccc(-c2nc(-c3ccccc3)[nH]c2-c2ccncc2)c1 | 2.55%

Row | SMILES | inhibition
18 | CN1CCN(C(=O)c2ccc(NC(=O)Nc3ccc(N(C)c4ccnc(Nc5ccc(CS(C)(=O)=O)cc5)n4)cc3)cc2)CC1 | 1.47%
19 | COC(=O)Nc1nc2cc(Oc3ccc(NC(=O)Nc4cccc(Br)c4)cc3)ccc2[nH]1 | 2.61%
20 | COc1cccc(-n2ncc3c(N/N=C/c4ccc(S(C)(=O)=O)cc4)ncnc32)c1 | 0.63%
21 | NS(=O)(=O)c1ccc(NC=C2C(=O)Nc3ccc4ncsc4c32)cc1 | 2.64%
22 | CS(=O)(=O)CCNCc1nc(-c2ccc3ncnc(Nc4ccc(OCc5cccc(C(F)(F)F)c5)cc4)c3c2)cs1 | -0.12%
23 | C[C@@H](Oc1cc(-n2cnc3ccc(OC[C@@H](O)CO)cc32)sc1C(N)=O)c1ccccc1Cl | -1.48%
24 | NS(=O)(=O)c1ccc(-c2cc3ccncc3cc2OCc2ccccc2)cc1 | 4.44%
25 | NS(=O)(=O)c1ccc(Nc2cc(-c3cccc(O)c3)n[nH]2)cc1 | 3.02%
26 | Cc1ccc(Nc2ccnc(Nc3cccc(C(N)=O)c3)n2)cc1O | 14.9%
27 | COc1cccc(-n2nc(C)c3c(N/N=C(\C)c4ccncc4)ncnc32)c1 | -1.56%
28 | CCn1c(-c2nonc2N)nc2ccc(F)cc21 | 6.26%
29 | COc1cc2ncn(-c3cc(OCc4ccccc4S(C)(=O)=O)c(C#N)s3)c2cc1OC | 8.63%
30 | COc1cc2ncnc(Nc3ccc(C)c(O)c3)c2cc1OC | 31.2%
31 | NS(=O)(=O)c1cccc(-c2cc3ccncc3cc2OCc2ccccc2)c1 | 1.71%
32 | COC(=O)c1cncc(/C=C/c2c(C)cc(O)cc2C)c1 | 4.21%
33 | COc1cc(Nc2nccc(-c3cnn4ncccc34)n2)cc(OC)c1 | -0.64%

System: Epidermal growth factor receptor (Homo sapiens), P00533 [L858R,T790M]
Conditions: at 0.1 µM

Chain of Epidermal growth factor receptor (Homo sapiens), P00533 [L858R,T790M] (P00533 whole entry T790M/L858R, looked up): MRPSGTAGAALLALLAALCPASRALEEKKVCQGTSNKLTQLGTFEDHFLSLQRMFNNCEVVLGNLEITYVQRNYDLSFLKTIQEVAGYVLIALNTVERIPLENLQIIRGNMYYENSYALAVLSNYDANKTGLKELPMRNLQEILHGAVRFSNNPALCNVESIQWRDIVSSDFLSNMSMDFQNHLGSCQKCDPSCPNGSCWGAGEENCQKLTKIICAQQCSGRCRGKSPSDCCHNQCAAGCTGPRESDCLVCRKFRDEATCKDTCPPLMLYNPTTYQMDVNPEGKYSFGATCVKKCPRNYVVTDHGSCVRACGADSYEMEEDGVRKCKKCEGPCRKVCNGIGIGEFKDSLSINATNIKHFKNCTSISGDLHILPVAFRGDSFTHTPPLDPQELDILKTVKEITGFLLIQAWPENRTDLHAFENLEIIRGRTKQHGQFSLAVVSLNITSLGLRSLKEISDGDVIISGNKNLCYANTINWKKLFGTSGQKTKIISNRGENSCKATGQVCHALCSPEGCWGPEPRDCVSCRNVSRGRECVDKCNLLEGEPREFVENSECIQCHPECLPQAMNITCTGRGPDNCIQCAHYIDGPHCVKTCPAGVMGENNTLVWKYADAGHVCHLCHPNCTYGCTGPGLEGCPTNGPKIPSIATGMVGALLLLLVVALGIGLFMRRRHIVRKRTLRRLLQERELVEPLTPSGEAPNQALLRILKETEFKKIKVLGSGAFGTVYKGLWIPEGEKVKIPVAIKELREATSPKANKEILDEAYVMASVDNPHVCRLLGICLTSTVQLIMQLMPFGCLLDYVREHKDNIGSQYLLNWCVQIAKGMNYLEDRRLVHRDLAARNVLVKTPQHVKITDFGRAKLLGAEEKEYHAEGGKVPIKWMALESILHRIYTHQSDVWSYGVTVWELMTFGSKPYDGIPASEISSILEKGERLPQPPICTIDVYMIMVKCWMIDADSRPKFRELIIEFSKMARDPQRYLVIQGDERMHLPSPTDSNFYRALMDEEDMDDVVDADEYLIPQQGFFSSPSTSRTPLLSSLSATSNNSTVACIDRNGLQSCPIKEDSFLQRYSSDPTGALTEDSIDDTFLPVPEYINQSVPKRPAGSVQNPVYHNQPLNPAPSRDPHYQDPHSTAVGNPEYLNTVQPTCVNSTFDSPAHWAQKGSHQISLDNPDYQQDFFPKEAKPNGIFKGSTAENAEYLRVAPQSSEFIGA

Row | SMILES | inhibition
34 | C[C@@H](Oc1cc(-n2cnc3ccc(OCC4CCN(C)CC4)cc32)sc1C(N)=O)c1ccccc1C(F)(F)F | 1.72%
35 | Cc1cc(O)cc(C)c1/C=C/c1cncc(C(=O)N(C)C)c1 | -0.03%
36 | c1ccc(Nc2ncc(-c3ccccc3)o2)cc1 | -0.6%
37 | COc1ccc(-c2nn3ncccc3c2-c2ccnc(Nc3cccc(C(F)(F)F)c3)n2)cc1 | -0.41%
38 | Cc1ccc(NC(=O)CC2CC2)cc1-c1ccc(C(=O)NCC2CC2)cc1 | 0.02%
39 | COC(=O)c1ccc2c(c1)C(=Cc1cc(Br)c(O)c(Br)c1)C(=O)N2 | -1.65%
40 | Cc1ccc2c(-c3ccnc(Nc4ccc5c(c4)OCCO5)n3)c(-c3ccc(C(F)(F)F)cc3)nn2n1 | 2.01%
41 | COc1cc(/C=N/Nc2ncnc3c2cnn3C(C)C)ccc1O | -0.23%
42 | Nc1ccc(C#Cc2cncnc2Nc2ccc(OCc3cccc(F)c3)c(Cl)c2)cc1 | -0.93%
43 | ON=C1CCc2cc(-c3nc(C4CCNCC4)[nH]c3-c3ccncc3)ccc21 | -1.88%
44 | COc1cccc(-n2ncc3c(N/N=C/c4ccc(C)cc4)ncnc32)c1 | 1.79%
45 | CCS(=O)(=O)c1ccc(OC)c(Nc2ncc(-c3cccc(OC)c3)o2)c1 | -0.04%
46 | CC(C)c1ccc2c(c1)NC(=O)/C2=N/Nc1ccc(S(N)(=O)=O)cc1 | -0.97%
47 | Cc1cc(Cl)cc2c1NC(=O)C2=NNc1ccc(S(N)(=O)=O)cc1 | -0.55%
48 | CC(C)c1ccc(Nc2nccc(-c3cnn4ncccc34)n2)cc1 | -0.56%
49 | N#Cc1cccc(Nc2nccc(-c3cnn4ncccc34)n2)c1 | 0.25%
50 | Oc1cccc(-c2nc(-c3ccccc3)[nH]c2-c2ccncc2)c1 | 2.26%

Row | SMILES | inhibition
51 | CN1CCN(C(=O)c2ccc(NC(=O)Nc3ccc(N(C)c4ccnc(Nc5ccc(CS(C)(=O)=O)cc5)n4)cc3)cc2)CC1 | -1.16%
52 | COC(=O)Nc1nc2cc(Oc3ccc(NC(=O)Nc4cccc(Br)c4)cc3)ccc2[nH]1 | -0.2%
53 | COc1cccc(-n2ncc3c(N/N=C/c4ccc(S(C)(=O)=O)cc4)ncnc32)c1 | 0.79%
54 | NS(=O)(=O)c1ccc(NC=C2C(=O)Nc3ccc4ncsc4c32)cc1 | 3.17%
55 | CS(=O)(=O)CCNCc1nc(-c2ccc3ncnc(Nc4ccc(OCc5cccc(C(F)(F)F)c5)cc4)c3c2)cs1 | -2.33%
56 | C[C@@H](Oc1cc(-n2cnc3ccc(OC[C@@H](O)CO)cc32)sc1C(N)=O)c1ccccc1Cl | -1.15%
57 | NS(=O)(=O)c1ccc(-c2cc3ccncc3cc2OCc2ccccc2)cc1 | 2.11%
58 | NS(=O)(=O)c1ccc(Nc2cc(-c3cccc(O)c3)n[nH]2)cc1 | 4.99%
59 | Cc1ccc(Nc2ccnc(Nc3cccc(C(N)=O)c3)n2)cc1O | 2.53%
60 | COc1cccc(-n2nc(C)c3c(N/N=C(\C)c4ccncc4)ncnc32)c1 | -0.53%
61 | CCn1c(-c2nonc2N)nc2ccc(F)cc21 | 3.36%
62 | COc1cc2ncn(-c3cc(OCc4ccccc4S(C)(=O)=O)c(C#N)s3)c2cc1OC | 16.9%
63 | COc1cc2ncnc(Nc3ccc(C)c(O)c3)c2cc1OC | 3.9%
64 | NS(=O)(=O)c1cccc(-c2cc3ccncc3cc2OCc2ccccc2)c1 | 1.48%
65 | COC(=O)c1cncc(/C=C/c2c(C)cc(O)cc2C)c1 | 0.04%
66 | COc1cc(Nc2nccc(-c3cnn4ncccc34)n2)cc(OC)c1 | 2.35%
